Reference: PubChem BioAssay
A number with no mark means an inactive call.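 How the source made its calls, unless noted: active means inhibition over a set limit, the all-compound mean plus 3 SD, in both replicate runs; inconclusive means over that limit in just one replicate run; inactive means at or under that limit in both runs.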 Inconclusive results are not listed.

Experiment: growth suppression of PTEN-deleted HCT116, pilot screen, cell-based, HCT116 clonal line, CellTiter-Glo (AID 824;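 active means viability at or below 27.92% in each of two runs, the all-compound median minus 4 SD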;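 further: 0% = 20 µM Hyamine control and 100% = vehicle cell control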)
Conditions: 60 h, at 10 µM, active compounds read low

SMILES | viability [%]
Cc1cc(NC(=O)C2CC(c3ccc(F)cc3)=NO2)no1 (stereo not given) | 109
CN1CCN(Cc2nc3c(c(=O)n(C)c(=O)n3C)n2CCc2ccccc2)CC1 | 103
CCOC(=O)c1ccc(NC(=O)CSc2nc3c(c(=O)n2-c2ccccc2OC)SCC3)cc1 | 81.4
C=COCCn1c(-c2nonc2N)nc2ccccc21 | 74.9
Cc1cc(OCC(=O)Nc2cc(-c3nn4c(C)nnc4s3)ccc2C)ccc1Cl | 82
O=C(Cn1cc2c(n1)CCCCC2)NCc1ccccc1 | 86.5
COc1cccc(N2CCN(C(=O)c3ccc4nc(N5CCCCC5)sc4c3)CC2)c1 | 79.2
CCOC(=O)c1c(C)oc2cc(Br)c(O)c(Br)c12 | 85.7
O=C(CSc1ccc2nnc(-c3ccccn3)n2n1)NCc1ccc2c(c1)OCO2 | 91.7
Cc1ccnc(N2C(=O)c3ccccc3C2Nc2cccc(C)c2C)c1 (stereo not given) | 87.1
COc1cccc(/C=C2\N=C(SC)SC2=O)c1OC | 105
Cn1c(NC(=O)c2ccc(Cl)cc2Cl)cc(=O)n(C)c1=O | 90.8
CC(=O)Nc1cccc(N2C(=O)CC(Cc3ccccc3)C2=O)c1 (stereo not given) | 89
COC(=O)C(C)NC(=O)C1CCCN1S(=O)(=O)c1cc(C)c(Cl)cc1C (stereo not given) | 94.9
Cc1ccc(N(C(=O)CC2NC(=O)NC2=O)C2(C(=O)NC3CCCC3)CCCCC2)cc1 (stereo not given) | 93.7
CC1(C)CC(=O)C=C(Nc2ccccc2F)C1 | 98.3
COc1ccc(S(=O)(=O)N(C)c2c(C)n(C)n(-c3ccccc3)c2=O)cc1OC | 102
CCCC(=O)NCCCc1nc2ccccc2n1CCC | 95.1
COc1ccccc1C(=O)n1nc(C)cc1C | 95.8
CC1CCCCN1Cc1nc2c(c(=O)n(C)c(=O)n2C)n1Cc1c(F)cccc1Cl (stereo not given) | 79.2

SMILES | viability [%]
O=C(c1ccc(NC2=NC3CS(=O)(=O)CC3S2)cc1)N1CCc2ccccc2C1 (stereo not given) | 106
COc1cccc(C(=O)NCc2cn3ccsc3n2)c1 | 92.4
COc1ccc2[nH]c(C)c(CCN3C(=O)C4CC=CCC4C3=O)c2c1 (stereo not given) | 89.2
CCOC(=O)c1[nH]c(C)c(C(=O)NCCN2CCOCC2)c1C | 97.7
COc1cccc(CNC(=O)CN(c2cc(C)cc(C)c2)S(=O)(=O)c2c(C)noc2C)c1 | 90.4
CCC(=NCCc1ccccc1)C1=C(O)CCC1=O | 98.8
O=C(CN1CCN(Cc2ccccc2F)C1=O)NCCN1CCOCC1 | 99.5
CCOc1ccccc1NC(=O)c1c(NC(=O)CNCc2ccco2)sc2c1CCC2 | 55.5
O=C1C2CCCN2C(c2ccc(Br)cc2)N1c1ccc(F)cc1 (stereo not given) | 90
Cc1ccc(O)c(-c2cc(C(F)(F)C(F)F)[nH]n2)c1 | 87.3
COc1ccc(Cc2nc(-c3ccc(-n4cccc4)cc3)no2)cc1 | 88
CCN(CC)CCN1C(=O)c2ccccc2NC1c1cccc(F)c1 (stereo not given) | 91.4
CCOC(=O)COc1cccc2c(=O)n(CC(=O)N3CCc4ccccc43)ccc12 | 90.7
Cc1ccc(S(=O)(=O)/N=C(/Nc2nc(C)cc(C)n2)N2CCOCC2)cc1 | 97.4
O=C(COc1ccc(S(=O)(=O)NC2CCCCC2)cc1)N1CCN(c2ccc(F)cc2)CC1 | 67.1
COc1ccc(S(=O)(=O)Cc2ccc(C(=O)N3CCc4ccccc4C3)o2)cc1 | 94.1
Cc1c(C(=O)NCC(C)C)sc2nc(-c3ccc(F)cc3)cn12 | 103
CCCN1CCN(C(=O)C2CCN(S(=O)(=O)c3ccc4c(c3)oc(=O)n4C)CC2)CC1 | 98.5
COc1ccc(C(=O)/C=C/N2CCCCC2)cc1OC | 86.6
CCOCCn1c(CN(Cc2ccccc2)Cc2ccccc2)nc2c1c(=O)n(C)c(=O)n2C | 57.6

Experiment: inhibitors of the yeast RAM network, pilot screen, dse1pr::URA3 reporter, 5-FOA selection (AID 869);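 further: 0% = DMSO wells with no growth and 100% = 10 µM 1-NA-PP1 with full growth; RAM network block rescues cells from 5-FOA so hits raise OD615 growth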
Conditions: S. cerevisiae dse1pr::URA3 5-FOA growth, OD615, 2 d; at 10 µM; active compounds read high; strain carries analog-sensitive mutant Cbk1 kinase

SMILES | inhibition [%]
Cc1cc(NC(=O)C2CC(c3ccc(F)cc3)=NO2)no1 (stereo not given) | -0.08
CN1CCN(Cc2nc3c(c(=O)n(C)c(=O)n3C)n2CCc2ccccc2)CC1 | 0.895
CCOC(=O)c1ccc(NC(=O)CSc2nc3c(c(=O)n2-c2ccccc2OC)SCC3)cc1 | 1.34
C=COCCn1c(-c2nonc2N)nc2ccccc21 | 1.75
Cc1cc(OCC(=O)Nc2cc(-c3nn4c(C)nnc4s3)ccc2C)ccc1Cl | 2.49
O=C(Cn1cc2c(n1)CCCCC2)NCc1ccccc1 | 1.06
COc1cccc(N2CCN(C(=O)c3ccc4nc(N5CCCCC5)sc4c3)CC2)c1 | 0.805
CCOC(=O)c1c(C)oc2cc(Br)c(O)c(Br)c12 | 0.86
O=C(CSc1ccc2nnc(-c3ccccn3)n2n1)NCc1ccc2c(c1)OCO2 | 2.51
Cc1ccnc(N2C(=O)c3ccccc3C2Nc2cccc(C)c2C)c1 (stereo not given) | 1.32
COc1cccc(/C=C2\N=C(SC)SC2=O)c1OC | 3.8
Cn1c(NC(=O)c2ccc(Cl)cc2Cl)cc(=O)n(C)c1=O | 0.95
CC(=O)Nc1cccc(N2C(=O)CC(Cc3ccccc3)C2=O)c1 (stereo not given) | 0.52
COC(=O)C(C)NC(=O)C1CCCN1S(=O)(=O)c1cc(C)c(Cl)cc1C (stereo not given) | 0.935
Cc1ccc(N(C(=O)CC2NC(=O)NC2=O)C2(C(=O)NC3CCCC3)CCCCC2)cc1 (stereo not given) | -0.23
CC1(C)CC(=O)C=C(Nc2ccccc2F)C1 | -0.01
COc1ccc(S(=O)(=O)N(C)c2c(C)n(C)n(-c3ccccc3)c2=O)cc1OC | 0.535
CCCC(=O)NCCCc1nc2ccccc2n1CCC | 1.56
COc1ccccc1C(=O)n1nc(C)cc1C | -0.645
CC1CCCCN1Cc1nc2c(c(=O)n(C)c(=O)n2C)n1Cc1c(F)cccc1Cl (stereo not given) | 1.46

SMILES | inhibition [%]
O=C(c1ccc(NC2=NC3CS(=O)(=O)CC3S2)cc1)N1CCc2ccccc2C1 (stereo not given) | 1.67
COc1cccc(C(=O)NCc2cn3ccsc3n2)c1 | 2.06
COc1ccc2[nH]c(C)c(CCN3C(=O)C4CC=CCC4C3=O)c2c1 (stereo not given) | 0.55
CCOC(=O)c1[nH]c(C)c(C(=O)NCCN2CCOCC2)c1C | 0.85
COc1cccc(CNC(=O)CN(c2cc(C)cc(C)c2)S(=O)(=O)c2c(C)noc2C)c1 | 1.34
CCC(=NCCc1ccccc1)C1=C(O)CCC1=O | 0.325
O=C(CN1CCN(Cc2ccccc2F)C1=O)NCCN1CCOCC1 | 1.27
CCOc1ccccc1NC(=O)c1c(NC(=O)CNCc2ccco2)sc2c1CCC2 | 1.43
O=C1C2CCCN2C(c2ccc(Br)cc2)N1c1ccc(F)cc1 (stereo not given) | 2.89
Cc1ccc(O)c(-c2cc(C(F)(F)C(F)F)[nH]n2)c1 | 0.725
COc1ccc(Cc2nc(-c3ccc(-n4cccc4)cc3)no2)cc1 | 3.82
CCN(CC)CCN1C(=O)c2ccccc2NC1c1cccc(F)c1 (stereo not given) | 0.75
CCOC(=O)COc1cccc2c(=O)n(CC(=O)N3CCc4ccccc43)ccc12 | 1.25
Cc1ccc(S(=O)(=O)/N=C(/Nc2nc(C)cc(C)n2)N2CCOCC2)cc1 | 1.6
O=C(COc1ccc(S(=O)(=O)NC2CCCCC2)cc1)N1CCN(c2ccc(F)cc2)CC1 | -0.725
COc1ccc(S(=O)(=O)Cc2ccc(C(=O)N3CCc4ccccc4C3)o2)cc1 | 0.315
Cc1c(C(=O)NCC(C)C)sc2nc(-c3ccc(F)cc3)cn12 | 2.99
CCCN1CCN(C(=O)C2CCN(S(=O)(=O)c3ccc4c(c3)oc(=O)n4C)CC2)CC1 | 3.06
COc1ccc(C(=O)/C=C/N2CCCCC2)cc1OC | 0.145
CCOCCn1c(CN(Cc2ccccc2)Cc2ccccc2)nc2c1c(=O)n(C)c(=O)n2C | 1.48
